Assay results from PubChem BioAssay (NCI).
Values joined by “and” are separate entries in the source; they are usually repeats but may differ in a detail not shown here. Equal entries are not always repeated. About 79,000 compounds went through this panel and 15% of them were active in at least one assay; those are over-represented in the sample as a whole. A structure can be active in one record and inactive in another. Active and inactive are the calls of the source. No stated cut-off is given here; in the data, active means growth inhibition above about 70%; inactive means the rest.

Legend:
[1] = NCI Yeast Anticancer Drug Screen. Data for the rad50 strain (AID 155);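 further: 0% = growth of vehicle-only cultures of the same strain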; conditions: S. cerevisiae rad50 strain growth inhibition, stronger effect = higher value
In short: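 Cells are treated with compound, grown, and their growth is then scored against vehicle-only cultures of the same repair-deficient yeast strain.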

[2] = NCI Yeast Anticancer Drug Screen. Data for the mec2-1 strain (AID 157); conditions: S. cerevisiae mec2-1 strain, stronger effect = higher value
In short: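 Compounds were applied to mec2-1 yeast cells. Their growth was then compared with that of vehicle-treated cultures to give growth inhibition.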

[3] = NCI Yeast Anticancer Drug Screen. Data for the sgs1 mgt1 strain (AID 161);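 further: 0% = growth of cultures given vehicle only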; conditions: S. cerevisiae sgs1 mgt1 strain, stronger effect = higher value
In short: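 Yeast cells carrying a defined DNA-repair defect were exposed to test compounds. Growth inhibition was measured relative to vehicle-treated controls.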

[4] = NCI Yeast Anticancer Drug Screen. Data for the cln2 rad14 strain (AID 165);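 further: 0% = growth equal to vehicle treated cultures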; conditions: S. cerevisiae cln2 rad14 strain, stronger effect = higher value
In short: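 Strain: cln2 rad14 yeast, altered in cell cycle control and DNA damage repair. Read-out: growth inhibition vs vehicle.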

[5] = NCI Yeast Anticancer Drug Screen. Data for the bub3 strain (AID 167); conditions: S. cerevisiae bub3 mutant strain, stronger effect = higher value
In short: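 Part of a panel of yeast mutants defective in DNA damage repair or cell cycle regulation. Each strain is grown with compound, and inhibition is calculated relative to solvent-treated cultures.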

[6] = NCI Yeast Anticancer Drug Screen. Data for the mlh1 rad18 strain (AID 175); conditions: S. cerevisiae mlh1 rad18 strain growth inhibition, stronger effect = higher value
In short: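 A repair-deficient yeast strain is exposed to test compound, and growth is scored relative to vehicle-treated controls.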

[7] = at 5.0 µM (retest, dose inferred, filed as 0.5)
[8] = at 50.0 µM (retest, dose inferred, filed as 5.0)

Measured: growth inhibition

O=C(/C=C/c1cccnc1)c1ccccc1
inactive: [1]; [7] 2% | [1]; [8] 48% | [1]; at 50.0 µM 9.2% and 25.8% | [2]; [7] 0% | [2]; [8] 67% | [2]; at 50.0 µM -9.2% and 41.6% | [3]; [7] -1% | [3]; [8] 65% | [3]; at 50.0 µM -15.7% and 61.4% | [4]; [7] 5% | [4]; [8] 14% | [4]; at 50.0 µM 15.1% and 3.65% | [5]; [7] 0% | [5]; [8] 40% | [5]; at 50.0 µM -10% and 25.5% | [6]; [7] 4% | [6]; [8] 36% | [6]; at 50.0 µM -21.9% and 69.2%

Oc1cc2c3c(c1)c1cc4c(cc1c[n+]3CC2)OCO4
74% (active) and 39% (inactive): [4]; [8]
72% (active) and 56% (inactive): [1]; [8]
85% (active) and 63% (inactive): [3]; [8]
84% (active) and 60% (inactive): [5]; [8]
inactive: [1]; [7] 42% and 11% | [1]; at 50.0 µM -22.4% and 52% | [2]; [7] 36% and 10% | [2]; [8] 57% and 41% | [2]; at 50.0 µM -44.9% and 33.4% | [3]; [7] 64% and 33% | [3]; at 50.0 µM -5.25% and 50.9% | [4]; [7] 59% and 28% | [4]; at 50.0 µM 0.95% and 43.3% | [5]; [7] 63% and 23% | [5]; at 50.0 µM -36.8% and 31.2% | [6]; [7] 30% and 7% | [6]; [8] 65% and 57% | [6]; at 50.0 µM -30.6% and 53%

C=C1C(=O)OC2CC(C)C3C4OC4C(O)C3(C)C(O)C12 (configuration not stated)
inactive: [1]; [7] 2% | [1]; [8] 0% | [1]; at 50.0 µM 69.9% | [2]; [7] 2% | [2]; [8] 4% | [2]; at 50.0 µM 39.1% | [3]; [7] 4% | [3]; [8] 8% | [3]; at 50.0 µM 65.7% | [4]; [7] -3% | [4]; [8] -6% | [4]; at 50.0 µM 50.4% | [5]; [7] 2% | [5]; [8] 6% | [6]; [7] 0% | [6]; [8] -2% | [6]; at 50.0 µM 63.6%
active: [5]; at 50.0 µM 71%

CCN(CC)CCNc1nc(NCCN(CC)CC)c2nc(-c3ccccc3)c(-c3ccccc3)nc2n1
active: [1]; [7] 91% | [1]; [8] 98% | [1]; at 50.0 µM 98.8% | [2]; [7] 84% | [2]; [8] 98% | [2]; at 50.0 µM 98.2% | [3]; [7] 95% | [3]; [8] 99% | [3]; at 50.0 µM 98.8% | [4]; [7] 76% | [4]; [8] 97% | [4]; at 50.0 µM 98% | [5]; [7] 92% | [5]; [8] 98% | [5]; at 50.0 µM 98% | [6]; [7] 92% | [6]; [8] 98% | [6]; at 50.0 µM 98.4%

c1ccc(C(c2ccccc2)n2ccnc2)cc1
inactive: [1]; [7] -95% | [1]; [8] -13% | [2]; [7] -11% | [2]; [8] 18% | [2]; at 50.0 µM 60% | [3]; [7] -23% | [3]; [8] 37% | [3]; at 50.0 µM 43.5% | [4]; [7] -27% | [4]; [8] -21% | [4]; at 50.0 µM 66.6% | [5]; [7] -57% | [5]; [8] 2% | [5]; at 50.0 µM 59.4% | [6]; [7] -72% | [6]; [8] 1%
active: [1]; at 50.0 µM 76.2% | [6]; at 50.0 µM 80.7%

NC(CCCCNC(=O)c1ccccc1)C(=O)O (configuration not stated)
91.9% (active) and -28.2% (inactive): [4]; at 50.0 µM
inactive: [1]; [7] -1% | [1]; [8] 4% | [1]; at 50.0 µM 17.2% and -18.6% | [2]; [7] 3% | [2]; [8] 2% | [2]; at 50.0 µM 5.85% and -22.1% | [3]; [7] 0% | [3]; [8] -3% | [3]; at 50.0 µM 0.1% and -35.4% | [4]; [7] 3% | [4]; [8] 4% | [5]; [7] 17% | [5]; [8] -2% | [5]; at 50.0 µM -5% and -23.4% | [6]; [7] -3% | [6]; [8] -3% | [6]; at 50.0 µM -1.1% and -21.9%

O=C1c2cccc(NCCCNCCO)c2C(=O)c2cccc(NCCCNCCO)c21
12.7% (inactive) and 88.5% (active): [3]; at 50.0 µM
inactive: [1]; [7] 33% | [1]; [8] 47% | [1]; at 50.0 µM 43.2% and 9.05% | [2]; [7] -8% | [2]; [8] 2% | [2]; at 50.0 µM 23.6% and 5.3% | [3]; [7] 26% | [3]; [8] 39% | [4]; [7] 30% | [4]; [8] 39% | [4]; at 50.0 µM 9% and 48.1% | [5]; [7] 13% | [5]; [8] 39% | [5]; at 50.0 µM -8.35% and 63.1% | [6]; [7] 15% | [6]; [8] 42%
active: [6]; at 50.0 µM 81.5% and 83.4%

CCCCCCN(CCCCCC)C(=O)C1=C(C)NC(C)=C(C(=O)N(CCCCCC)CCCCCC)C1
active: [3]; at 50.0 µM 85.2%
inactive: [1]; [7] 1% | [1]; [8] 15% | [1]; at 50.0 µM 56.4% | [2]; [7] -16% | [2]; [8] -3% | [2]; at 50.0 µM 4.4% | [3]; [7] -8% | [3]; [8] -1% | [4]; [7] 33% | [4]; [8] 14% | [4]; at 50.0 µM 0.5% | [5]; [7] -5% | [5]; [8] 17% | [5]; at 50.0 µM 34.9% | [6]; [7] -1% | [6]; [8] -13% | [6]; at 50.0 µM 59%

CC(C)(C)CC(C)(C)c1ccc(OCCO)cc1
inactive: [1]; [7] -2% | [2]; [7] -16% | [3]; [7] -6% | [4]; [7] -13% | [5]; [7] -21% | [6]; [7] -5%
-49.5% (inactive) and 99.3% (active): [4]; at 50.0 µM
-22.7% (inactive) and 99.6% (active): [1]; at 50.0 µM
-27.9% (inactive) and 99.5% (active): [6]; at 50.0 µM
25.9% (inactive) and 99.5% (active): [3]; at 50.0 µM
-40.5% (inactive) and 99.5% (active): [5]; at 50.0 µM
-11.3% (inactive) and 99.5% (active): [2]; at 50.0 µM
active: [1]; [8] 98% | [2]; [8] 99% | [3]; [8] 97% | [4]; [8] 99% | [5]; [8] 99% | [6]; [8] 99%

O=C1Nc2ccccc2C1(O)C/C(=N/O)c1ccc2ccccc2c1 (configuration not stated)
active: [3]; [7] 71% | [5]; [8] 77%
inactive: [1]; [7] 34% | [1]; [8] 36% | [1]; at 50.0 µM 35.1% | [2]; [7] 27% | [2]; [8] 40% | [2]; at 50.0 µM 13.9% | [3]; [8] 51% | [3]; at 50.0 µM 49.5% | [4]; [7] 52% | [4]; [8] 44% | [4]; at 50.0 µM 38% | [5]; [7] 47% | [5]; at 50.0 µM 14.9% | [6]; [7] 40% | [6]; [8] 64% | [6]; at 50.0 µM 66.5%

O=[N+]([O-])c1cccc2nc3ccccc3c(NCCN(CCO)CCO)c12
inactive: [3]; at 50.0 µM 52.5% | [5]; at 50.0 µM -17.6% | [6]; at 50.0 µM 58%
active: [1]; [7] 81% | [1]; [8] 94% | [1]; at 50.0 µM 71% | [2]; [7] 88% | [2]; [8] 98% | [2]; at 50.0 µM 73.4% | [3]; [7] 91% | [3]; [8] 98% | [4]; [7] 95% | [4]; [8] 99% | [4]; at 50.0 µM 84.8% | [5]; [7] 79% | [5]; [8] 99% | [6]; [7] 90% | [6]; [8] 96%

O=C(OC(=Nc1ccccc1)N(c1ccccc1)c1ccccc1)c1ccccc1
inactive: [1]; [7] 5% | [1]; [8] 27% | [1]; at 50.0 µM 13% and 20.9% | [2]; [7] 5% | [2]; [8] 8% | [2]; at 50.0 µM 3.75% and 12.8% | [3]; [7] -7% | [3]; [8] 40% | [3]; at 50.0 µM 12.7% and -15.7% | [4]; [7] 5% | [4]; [8] 21% | [4]; at 50.0 µM 17.8% and -2.05% | [5]; [7] 17% | [5]; [8] 34% | [5]; at 50.0 µM 5.4% and -0.45% | [6]; [7] 9% | [6]; [8] 20% | [6]; at 50.0 µM 1.95% and 12.6%

CN(C)c1ccc(/C=C/c2ccnc3ccccc23)c(Cl)c1
inactive: [1]; [7] -7% | [1]; [8] 10% | [1]; at 50.0 µM -1.1% and 16.1% | [2]; [7] -7% | [2]; [8] -4% | [2]; at 50.0 µM 11.4% and 3.15% | [3]; [7] -1% | [3]; [8] 35% | [3]; at 50.0 µM -0.1% and -2% | [4]; [7] -22% | [4]; [8] -29% | [4]; at 50.0 µM -32.5% and 35.4% | [5]; [7] -1% | [5]; [8] 43% | [5]; at 50.0 µM -1% and 23.1% | [6]; [7] -13% | [6]; [8] 28% | [6]; at 50.0 µM -5.45% and -11.5%

Cc1ccc(S(=O)(=O)Nc2cc(S(=O)(=O)O)c(N)c3c2C(=O)c2ccccc2C3=O)cc1
active: [1]; [8] 99% | [2]; [8] 99% | [4]; [8] 89% | [5]; [8] 78% | [6]; [8] 99%
inactive: [1]; [7] 51% | [1]; at 50.0 µM 60.2% | [2]; [7] 47% | [2]; at 50.0 µM 30.4% | [3]; [7] 25% | [3]; [8] 65% | [3]; at 50.0 µM 62.8% | [4]; [7] 43% | [4]; at 50.0 µM 66.2% | [5]; [7] 45% | [5]; at 50.0 µM 60.1% | [6]; [7] 53% | [6]; at 50.0 µM 60.5%
